FXN GAA850 act = FXN promoter activators, primary screen, cell-based, luciferase luminescence, HEK293 lucGAA850; activation, % at 6 µM; 360,000 compounds, 0.56% hits; AID 540364, 2011; HEK293 lucGAA850 FXN promoter luciferase reporter, 24 h; percent of 10 µM SAHA response;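 active = activation above the average of all compounds screened plus 3 SD, cutoff fixed separately per campaign, cut at about 7.5% in these data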
PAX8 reporter = inhibitors of PAX8-driven TPO luciferase reporter, primary screen, RMG-I cells, single concentration | 360,000 compounds, 1.2% hits | SteadyGlo, 24 h | inhibition, % at 12.6 µM | AID 652154, 2013;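 active = mean replicate inhibition at least 60% with every replicate also reaching 60%; inconclusive = only one of the two criteria is met; inactive = mean below 60% and not all replicates reaching 60%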;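 also: luciferase light reporting Pax8 driven TPO promoter activity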
Env fusion inh = inhibitors of HIV-1 Env-driven cell-cell fusion, primary screen, HeLa-JRFL effector, CEM21 target cells, luciferase | inhibition, % at 12.3 µM | 360,000 compounds, 1.1% hits | AID 651610, 2012;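 active = mean replicate inhibition score of at least 50 and every replicate individually at or above 50; inconclusive = only one of the two criteria met; inactive = mean below 50 and not all replicates reaching 50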
EWS-Fli block = EWS/Fli-driven NR0B1 reporter inhibitors, primary screen, A673 cells, NR0B1 luciferase, luminescence, MLPCN library | viability-normalised | inhibition, % at 12.6 µM | 350,000 compounds, 0.67% hits;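 active = mean inhibition of at least 50% after viability correction, with every replicate also passing that limit; inconclusive = mean reaches 50% but only one of two replicates passes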;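 also: firefly luciferase signal divided by Alamar Blue viability fluorescence both relative to DMSO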
CFTR F508del cor = F508del CFTR correction, initial screen, CFBE line, single point; CFBE cells, YFP halide quenching; stimulated with forskolin plus potentiator P3; % fluorescence drop versus neutral controls; activity (quench increase), % at 7.58 µM; 350,000 compounds, 0.36% hits;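 active = mean added fluorescence quench of at least 8% versus neutral control, with both replicates also reaching 8%; inconclusive = only one of the mean or replicate conditions met; inactive = mean below 8% and not both replicates reaching 8%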;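 also: cells transiently co-express mutant CFTR-F508del with the halide-sensitive YFP; corrector assay measuring rescue of mutant channel to the surface after 24 h compound exposure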
Numbers stand for hits; . = inactive; ? = inconclusive; / = no result shown; [ ] = another dose, or the depositor's remark. In the library only some 2.5% were active in any assay of this set; here they are far more common.

SMILES	FXN GAA850 act	PAX8 reporter	Env fusion inh	EWS-Fli block	CFTR F508del cor
CN(C)c1nc(OCCNC(=O)COc2ccc(Cl)cc2Cl)nc(N2CCOCC2)n1	.	.	41	/	/
COc1ccccc1/C=N/NC(=O)c1cccc(OC(F)(F)C(F)F)c1	.	.	.	.	/
COc1ccc(S(=O)(=O)N2CC[C@@H]3[C@H](CO)N(C)c4ccc(-c5ccccc5F)cc4[C@@H]32)cc1	/	.	/	.	.
CC(C)CC#Cc1ccc2c(c1)O[C@@H](CN(C)C(=O)C1CC1)[C@H](C)CN([C@@H](C)CO)S2(=O)=O	/	/	.	.	.
C[C@@H](NC(=O)C[C@H]1C[C@@H]2c3cc(NC(=O)C4CCC4)ccc3O[C@@H]2[C@H](CO)O1)c1ccccc1	/	/	.	.	.
Cc1noc(C)c1S(=O)(=O)Nc1cccc2c1O[C@H](CN(C)Cc1ccc(C(F)(F)F)cc1)[C@H](C)CN([C@H](C)CO)C2=O	/	.	59.1[16.7 µM]	.	.
C[C@H]1CN([C@@H](C)CO)C(=O)Cc2cc(NC(=O)Cn3cnnn3)ccc2O[C@@H]1CN(C)Cc1ccc(Cl)c(Cl)c1	/	.	/	68.7	.
Cc1ccc2nc(C)cc(Nc3ccc([N+](=O)[O-])cc3)c2c1	.	96	.	.	.
C[C@H]1CCCCO[C@@H](CN(C)C(=O)C2CCCCC2)[C@@H](C)CN([C@@H](C)CO)C(=O)c2cc(NC(=O)Nc3ccc(F)cc3)ccc2O1	/	?	.	.	.
CCN(CC)c1ccc(C2=NNC(=O)CC2C)cc1[N+](=O)[O-] (stereo not drawn)	.	/	87	/	/
COc1ccc2c3c([nH]c2c1)[C@@H](CO)N(C(=O)C1CC1)CC31CN(Cc2nccs2)C1	/	86	/	.	.
Cc1ccc(C)c(S(=O)(=O)N2CCCCC2CCNC(=O)C(=O)NCc2ccncc2)c1 (stereo not drawn)	.	69.1	.	.	.
C[C@@H]1CN([C@@H](C)CO)C(=O)Cc2cc(NS(C)(=O)=O)ccc2O[C@H]1CN(C)CC1CC1	/	.	.	.	.
Cc1ccc(S(=O)(=O)Nc2ccc3c(c2)C(=O)N([C@H](C)CO)C[C@@H](C)[C@@H](CN(C)Cc2ccc(C(F)(F)F)cc2)OCCCC[C@@H](C)O3)cc1	/	87.4	68.5[16.7 µM]	.	.
CCC(=O)N[C@H]1CC[C@H](CCn2cc(C3CC3)nn2)O[C@@H]1CO	/	.	.	.	.
CO[C@@H]1CN(C)C(=O)c2ccc(NC(=O)Nc3ccccc3F)cc2OC[C@@H](C)N(Cc2ccccc2F)C[C@H]1C	/	71	/	.	.
CCOC(=O)c1c(NC(=O)C(C)N2CCN(C(=O)c3ccco3)CC2)sc2c1CCCC2 (stereo not drawn)	.	/	56.2	/	/
CN[C@H]1CCc2cc(OC)c(OC)c(OC)c2-c2ccc(N(C)CC(OC)OC)c(=O)cc21	.	?	.	.	10.8
Cc1ccc(S(=O)(=O)c2c(N)n(CCCO)c3nc4ccccc4nc23)cc1	.	/	/	/	/
C[C@@H]1CN([C@H](C)CO)C(=O)Cc2cc(NC(=O)Nc3ccc(C(F)(F)F)cc3)ccc2O[C@H]1CN(C)Cc1ccc(Cl)c(Cl)c1	/	.	.	.	.
CCOc1cc(N2CCOCC2)c(OCC)cc1NC(=O)CN1C(=O)NC2(CCCCC2)C1=O	.	.	.	.	22
CC1=C(C(=O)NC2CCCCC2C)C2(CCC(C)CC2)OC1=O (stereo not drawn)	.	.	.	.	9.9
C[C@@H]1CN([C@H](C)CO)C(=O)c2cc(NC(=O)Nc3ccc(C(F)(F)F)cc3)ccc2O[C@@H](C)CCCCO[C@H]1CN(C)C(=O)Nc1ccc(F)cc1	/	84	.	.	.
CCOC(=O)c1c(C)n(-c2ccc(C)cc2)c2c(C(C(C)=O)C(=O)O)c(Br)c(O)c(O)c12 (stereo not drawn)	.	/	/	/	/
COc1ccc(NC(=O)N(C)C[C@H]2OCCCC[C@@H](C)Oc3ccc(NS(=O)(=O)c4cccs4)cc3C(=O)N([C@H](C)CO)C[C@@H]2C)cc1	/	/	.	.	.
SMILES	FXN GAA850 act	PAX8 reporter	Env fusion inh	EWS-Fli block	CFTR F508del cor
CN1C(=O)c2cc(NC(=O)Nc3ccccc3Cl)ccc2OC[C@@H]2O[C@@H](CC(=O)NCCCN3CCOCC3)CC[C@@H]21	/	.	.	.	/
C[C@@H]1CN([C@@H](C)CO)S(=O)(=O)c2ccc(Br)cc2O[C@H]1CN(C)C(=O)c1cnccn1	/	/	.	.	.
COc1cccc(N2CCN(C(=O)c3ccc(CS(=O)c4ccccc4C)o3)CC2)c1 (stereo not drawn)	.	?	.	58	.
COc1ccc(C=NNC(=O)CCCC(=O)NN=Cc2ccc(OC)c(O)c2)cc1O	.	.	/	.	15.1
Cc1cccc(-c2ccc([C@H]3[C@H](CO)N4CCCCN(S(=O)(=O)c5cccc(C)c5)C[C@@H]34)cc2)c1	/	?	/	.	.
COc1ccc(NC(=O)N(C)C[C@H]2OCCCC[C@@H](C)Oc3ccc(NS(C)(=O)=O)cc3C(=O)N([C@@H](C)CO)C[C@H]2C)cc1	/	.	.	.	.
O=C(NC(=S)Nc1ccc(CN2CCOCC2)cc1)c1ccc(-c2cccc(Cl)c2)o1	.	.	.	.	.
COc1ccccc1S(=O)(=O)N[C@H]1CC[C@@H](CC(=O)N2CCN(C)CC2)O[C@H]1CO	/	.	57[16.7 µM]	.	.
Cc1ccc(-c2csc(Nc3ccccn3)n2)cc1	.	.	.	.	8.7
CCOC(=O)N1c2ccccc2Sc2ccccc21	.	.	.	.	.
O=C1C=C(N2CCCCC2)c2ccccc2C1=O	.	87	?	.	.
NC(=S)NN=Cc1nccc2ccccc12	.	.	.	.	9.7
C[C@@H]1CN([C@@H](C)CO)S(=O)(=O)c2ccc(C#CC(C)(C)O)cc2O[C@@H]1CN(C)Cc1ccc(-c2ccccc2)cc1	/	/	.	.	.
C[C@@H]1CN([C@@H](C)CO)S(=O)(=O)c2ccc(/C=C/c3ccccc3)cc2O[C@@H]1CN(C)C(=O)c1ccccc1	/	.	.	.	.
CCOc1cc(/C=C/C(=O)Nc2ccc(C(=O)NCCN(CC)CC)cc2)ccc1OCC(C)C	.	78.3	.	54.5	.
Cc1noc(C)c1S(=O)(=O)N(C)C[C@@H]1Oc2ccc(NC(=O)CCCCCC(=O)Nc3ccccc3N)cc2CC(=O)N([C@@H](C)CO)C[C@H]1C	/	.	/	.	.
O=C(CCl)c1cc2c3c(c1)CC(=O)N3CCC2	8.6	.	.	.	.
CN(C)/C=N/C1=C(C#N)C(c2ccc(Br)cc2)c2ccc3ccccc3c2O1 (stereo not drawn)	.	.	59.4	.	.
O=C(NCC(F)(F)F)[C@H]1[C@H](CO)[C@H]2Cn3c(cccc3=O)[C@H]2N1Cc1cccc(F)c1	/	.	.	.	/
CCCC(=O)Nc1ccc2c(c1)OC[C@H](C)N(Cc1ccc(F)cc1)C[C@H](C)[C@@H](OC)CN(C)C2=O	/	.	.	.	.
COC(=O)[C@]1(C)N[C@H](CN(C)S(=O)(=O)c2ccc(F)cc2)[C@@H]2C(=O)N(Cc3ccccc3)C(=O)[C@@H]21	/	.	.	.	.
C[C@H](CO)N1C[C@H](C)[C@H](CN(C)S(=O)(=O)c2ccccc2)OCCCC[C@H](C)Oc2ccc(NS(=O)(=O)c3ccc(F)cc3)cc2C1=O	/	63	.	.	.
Cc1nn(Cc2c(F)c(F)c(F)c(F)c2F)c(C)c1NC(=O)c1ccc(COc2ccccc2Cl)o1	.	/	66	/	/
C[C@@H]1CN([C@H](C)CO)C(=O)c2cc(NC(=O)Nc3ccc4c(c3)OCO4)ccc2O[C@@H](C)CCCCO[C@H]1CN(C)Cc1ccc2c(c1)OCO2	/	.	.	.	.
C[C@@H]1CCCCO[C@H](CN(C)Cc2ccc(Cl)c(Cl)c2)[C@H](C)CN([C@@H](C)CO)C(=O)c2cc(NC(=O)Nc3ccccc3)ccc2O1	/	82	.	.	.
CCn1cc(S(=O)(=O)CC(=O)Nc2cc(C)on2)c2ccccc21	.	/	.	/	/
Cc1ccc(C)c(N2CCN(c3ncccc3[N+](=O)[O-])CC2)c1	.	62	.	.	.
CCOc1ccc(N(C)S(=O)(=O)c2ccc(C)c(C(=O)OCC(=O)c3c[nH]c4ccccc34)c2)cc1	.	.	58	.	.
C[C@H]1CN([C@@H](C)CO)C(=O)Cc2cc(NC(=O)c3ccncc3)ccc2O[C@H]1CN(C)Cc1ccc(-c2ccccc2)cc1	/	69	.	.	.
C[C@@H]1CN([C@H](C)CO)C(=O)c2cc(NC(=O)Nc3ccccc3)ccc2O[C@@H](C)CCCCO[C@H]1CN(C)Cc1ccc(Cl)c(Cl)c1	/	104	?	.	.

High-throughput results: PubChem, several laboratories
